# Measurements from PubChem BioAssay (NCATS).
# Values joined by “and” are separate entries in the source; they are usually repeats but may differ in a detail not shown here. Equal entries are not always repeated. Inconclusive results are not listed. A number with no mark means an inactive call. Active and inactive are the calls of the source. The call rests on the fitted dose curve; in most records, active means well fitted inhibition curve with a large enough effect; inconclusive means small, poorly fitted or top-dose-only effect; inactive means flat fitted curve, though single readings scatter. Where a SMILES comes first, the peptide text is derived from it. Bridges are numbered along the chain shown (N, C = ends). [ ]: non-standard residue; d: D form. The star is where a group is joined. Dab(CH2SO3H) = N[C@@H](CCNCS(=O)(=O)O)C(=O)O; X3 = CC[C@@H](C)CCCCC(=O)*; Dab = NCC[C@H](N)C(=O)O
# Legend:
# HEK293 = experiment: Cytotoxic Profiling of Annotated Libraries Using Quantitative High-Throughput Screening (AID 1296008); conditions: Five cell lines viability, CellTiter-Glo ATP luminescence, 48-72 h; max response: stronger effect = lower value
# Method in brief: (§1)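 Compounds were pin-transferred onto cells and incubated 48 or 72 hr at 37 degree Celsius, 95% humidity. CellTiter-Glo was added, plates sat 10 min at room temperature, then ATP-coupled luminescence was imaged as the viability read-out.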
# HaCat [1] = experiment: as above; conditions: Five cell lines viability, CellTiter-Glo ATP luminescence, 48-72 h; max response: stronger effect = lower value
# Method in brief: as §1
# KB-3-1 = experiment: as above; conditions: Five cell lines viability, CellTiter-Glo ATP luminescence, 48-72 h; max response: stronger effect = lower value
# Method in brief: as §1
# NIH3T3 = experiment: as above; conditions: Five cell lines viability, CellTiter-Glo ATP luminescence, 48-72 h; max response: stronger effect = lower value
# Method in brief: as §1
# HEK293T = experiment: qHTS assay to identify novel small-molecules to repurpose for Merkel cell carcinoma treatment (AID 1296009); conditions: MCC and control cell lines, CellTiter-Glo viability, 72 h; series mostly up to 44.8 µM
# Method in brief: (§2)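 qHTS format: cells treated with library compounds in DMSO across 8 (NPC) or 11 (MIPE) concentrations. Readout after 72 hr at 37 degree celsius was CellTiter-Glo luminescence.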
# MCC-13 = experiment: as above; conditions: MCC and control cell lines, CellTiter-Glo viability, 72 h; series mostly up to 46 µM
# Method in brief: as §2
# MCC-26 = experiment: as above; conditions: MCC and control cell lines, CellTiter-Glo viability, 72 h; series mostly up to 46 µM
# Method in brief: as §2
# MKL-1 = experiment: as above; conditions: MCC and control cell lines, CellTiter-Glo viability, 72 h; series mostly up to 46 µM
# Method in brief: as §2
# MKL-2 = experiment: as above; conditions: MCC and control cell lines, CellTiter-Glo viability, 72 h; series mostly up to 46 µM
# Method in brief: as §2
# HACAT [2] = experiment: as above; conditions: MCC and control cell lines, CellTiter-Glo viability, 72 h; at 44.8 µM (top of the series) unless noted
# Method in brief: as §2
# Further: nearly all actives have a fitted effect of over 60% in size.
# On the % scale 0 is the no-effect control and ±100 the full control effect; potency means the concentration at half of the fitted maximal effect.
structure (smiles),measurement,setting,value
C=C1CC[C@H]2[C@@](C)(CCC[C@@]2(C)C(=O)O)[C@@H]1CCC(C)CCO (some centres undefined),outcome,HEK293,inactive
same,max response,HaCat [1],1.39%
same,max response,KB-3-1,2.57%
same,max response,NIH3T3,3.89%
same,Potency,HEK293T,inactive
CC1=CCC2C(C)(CO)CCCC2(CO)C1CO (centres undefined),outcome,HEK293,inactive
same,max response,HaCat [1],-5.9%
same,outcome,KB-3-1,inactive
same,outcome,NIH3T3,inactive
same,Potency,HEK293T,inactive
CC(C)=CCCC1(C)Oc2cc3c(c4c2C2C(O4)C(C)(O)CCC21)CN(C(CCC(=O)O)C(=O)O)C3=O (centres undefined),outcome,HEK293,inactive
same,max response,HaCat [1],-6.38%
same,outcome,KB-3-1,inactive
same,outcome,NIH3T3,inactive
same,Potency,HEK293T,inactive
CC1(C)CCC(C)(C)c2cc([C@@H](O)C(=O)Nc3ccc(C(=O)O)cc3F)ccc21,outcome,HEK293,inactive
same,max response,HaCat [1],-6.8%
same,outcome,KB-3-1,inactive
same,outcome,NIH3T3,inactive
same,Potency,HEK293T,inactive
CC(/C=C/[C@]1(O)[C@@]2(C)CO[C@@]1(C)C[C@@H](O)C2)=C\C(=O)O[C@@H]1O[C@H](CO)[C@@H](O)[C@H](O)[C@H]1O,outcome,HEK293,inactive
same,max response,HaCat [1],-14.2%
same,outcome,KB-3-1,inactive
same,outcome,NIH3T3,inactive
same,Potency,HEK293T,inactive
CC(=O)OCCC(C)CCC1C(C)(O)CCC2C(C)(C)CCCC21C (centres undefined),outcome,HEK293,inactive
same,max response,HaCat [1],-0.371%
same,outcome,KB-3-1,inactive
same,max response,NIH3T3,-3.93%
same,Potency,HEK293T,inactive
CN1Cc2c(N)cccc2C(c2ccccc2)C1 (centres undefined),outcome,MCC-13,inactive
same,outcome,MCC-26,inactive
same,outcome,MKL-1,inactive
same,outcome,MKL-2,inactive
CC[C@H]1OC(=O)C[C@@H](O)[C@H](C)[C@@H](O[C@@H]2O[C@H](C)[C@@H](O)[C@H](N(C)C)[C@H]2O)[C@@H](CCN2C[C@H](C)C[C@H](C)C2)C[C@@H](C)C(=O)/C=C/C(C)=C/[C@@H]1CO[C@@H]1O[C@H](C)[C@@H](O)[C@@H](OC)[C@H]1OC,outcome,HaCat [1],inactive
same,max response,KB-3-1,2.68% and 4.42%
same,outcome,NIH3T3,inactive
same,outcome,HACAT [2],inactive
IC(I)I,max response,KB-3-1,9.13%
CC1(C)S[C@@H]2[C@H](NC(=O)Cc3ccccc3)C(=O)N2[C@H]1C(=O)O,max response,KB-3-1,-8.27%
O=C(O)CCC(=O)C(=O)O,max response,KB-3-1,-11.9%
CCCCCCCC/C=C\CCCCCCCC(=O)O,max response,KB-3-1,4.43%
CN(C)CC/C=C1/c2ccccc2CSc2ccccc21,max response,KB-3-1,-13.6%
CC(C)NCC1CCc2cc(CO)c([N+](=O)[O-])cc2N1 (centres undefined),max response,KB-3-1,2.46%
OC[C@H]1O[C@@H](n2cnc3c2NC=NC[C@H]3O)C[C@@H]1O,outcome,HEK293,inactive
same,max response,KB-3-1,-3.14% and 0.256%
same,max response,NIH3T3,-9.01%
same,Potency,HEK293T,inactive
CON(C)C(=O)N1N=C(c2cc(F)ccc2F)S[C@@]1(CCCN)c1ccccc1,Potency,HEK293,0.0046 µM (active)
same,Potency,KB-3-1,8.2 nM (active)
same,max response,NIH3T3,-29.1%
C=C1CC2C3(C)C(OC(C)=O)CC(=O)OC(C)(C)C3C(O)C(OC(C)=O)C2(C)C2C(=O)OC(C)C(=O)C12C (centres undefined),outcome,HEK293,inactive
same,max response,HaCat [1],-15.7%
same,max response,NIH3T3,-3.76%
same,Potency,HEK293T,inactive
CC[C@@H](C)CCCCC(=O)N[C@@H](CCNCS(=O)(=O)O)C(=O)N[C@H](C(=O)N[C@@H](CCNCS(=O)(=O)O)C(=O)N[C@H]1CCNC(=O)[C@H]([C@@H](C)O)NC(=O)[C@H](CCNCS(=O)(=O)O)NC(=O)[C@H](CCNCS(=O)(=O)O)NC(=O)[C@H](CC(C)C)NC(=O)[C@@H](CC(C)C)NC(=O)[C@H](CCNCS(=O)(=O)O)NC1=O)[C@@H](C)O (X3-[Dab(CH2SO3H)]T[Dab(CH2SO3H)][Dab][Dab(CH2SO3H)][dL]L[Dab(CH2SO3H)][Dab(CH2SO3H)]T; lactam 4-C),max response,KB-3-1,9.65%
O=C(O)c1cc(O)c2c(c1)[O][Bi][O]2,max response,KB-3-1,2%
O=C(/C=C/c1ccc(O)cc1)O[C@H]1[C@@H]2C=CO[C@@H](O[C@@H]3O[C@H](CO)[C@@H](O)[C@H](O)[C@H]3O)[C@@H]2[C@@]2(CO)O[C@@H]12,outcome,HEK293,inactive
same,max response,HaCat [1],1.73%
same,max response,NIH3T3,0.736%
same,Potency,HEK293T,inactive
CC(=O)Oc1c(C)cc(OCC(O)CNC(C)C)c(C)c1C (centres undefined),max response,KB-3-1,4.82%
CC(C)C(=O)OCC(=O)[C@@]12O[C@H](C3CCCCC3)O[C@@H]1C[C@H]1[C@@H]3CCC4=CC(=O)C=C[C@]4(C)[C@H]3[C@@H](O)C[C@@]12C,max response,KB-3-1,-5.72%
COc1ccc(C[C@H](N)C(=O)N[C@H]2[C@@H](O)[C@H](n3cnc4c(N(C)C)ncnc43)O[C@@H]2CO)cc1,Potency,HaCat [1],1.3 µM (active)
same,Potency,KB-3-1,5.17 µM (active) and 517 nM (active)
same,Potency,NIH3T3,2.31 µM (active)
same,Potency,HEK293T,1.16 µM (active)
CC[C@@H](C(=O)[C@@H](C)[C@@H](O)[C@H](C)CCc1ccc(C)c(O)c1C(=O)O)[C@H]1O[C@](CC)([C@H]2CC[C@](O)(CC)[C@H](C)O2)C[C@@H]1C,max response,KB-3-1,10.1%
CC(=O)Oc1cc(C)c(OC(C)=O)c2ccccc12,max response,KB-3-1,4.15%
C=C(NC(=O)C(=C)NC(=O)c1csc(C2=N[C@@H]3c4csc(n4)[C@H]4NC(=O)c5csc(n5)[C@H]([C@](C)(O)[C@@H](C)O)NC(=O)[C@H]5CSC(=N5)C(=CC)NC(=O)C([C@@H](C)O)NC(=O)c5csc(n5)[C@]3(CC2)NC(=O)[C@H](C)NC(=O)C(=C)NC(=O)[C@H](C)NC(=O)C([C@@H](C)CC)NC2C=Cc3c([C@H](C)O)cc(nc3C2O)C(=O)O[C@@H]4C)n1)C(N)=O (some centres undefined),max response,KB-3-1,-16.7%
COc1ccc(C[C@@H](C)NC[C@H](O)c2ccc(O)c(NC=O)c2)cc1,max response,KB-3-1,2.59%
C[C@@H]1C[C@H]2[C@@H]3CCC4=CC(=O)C=C[C@]4(C)[C@@]3(F)[C@@H](O)C[C@]2(C)[C@@]1(O)C(=O)COP(=O)(O)O,max response,HEK293,4.74%
same,max response,KB-3-1,13.8%
same,outcome,KB-3-1,inactive
C[C@]12CCC(=O)C=C1CC[C@@H]1[C@@H]2[C@@H](O)C[C@@]2(C)[C@H]1CC[C@]2(O)C(=O)COP(=O)(O)O,max response,KB-3-1,13.4%
Cc1c(-c2ccnn2C)cc(C(=O)NCc2ccc(S(C)(=O)=O)cn2)c(=O)n1-c1cccc(C(F)(F)F)c1,max response,HEK293,-6.6% [middle of 4 runs]
same,max response,KB-3-1,2.1% and 7.91%
same,outcome,KB-3-1,inactive
same,max response,NIH3T3,0.936% and -17.4% and -7.73%
CCCC(=O)Nc1ncnc2c1ncn2[C@@H]1O[C@@H]2COP(=O)(O)O[C@H]2[C@H]1OC(=O)CCC,max response,KB-3-1,-5.3%
CCCCC(=O)OCC(=O)[C@]1(O)Cc2c(O)c3c(c(O)c2[C@@H](O[C@H]2C[C@H](NC(=O)C(F)(F)F)[C@H](O)[C@H](C)O2)C1)C(=O)c1c(OC)cccc1C3=O,Potency,KB-3-1,8200 nM (active)
CO[C@H]1C=CO[C@@]2(C)Oc3c(C)c(O)c4c(O)c(c5c(nc6cc(C)ccn65)c4c3C2=O)NC(=O)/C(C)=C\C=C[C@H](C)[C@H](O)[C@@H](C)[C@@H](O)[C@@H](C)[C@H](OC(C)=O)[C@@H]1C,max response,KB-3-1,5.41%
O=S(=O)(O)O,max response,KB-3-1,5.37%
CN1CCC(CN2c3ccccc3Sc3ccccc32)C1 (centres undefined),max response,KB-3-1,-8.09%
Cc1cc(CC(C)CC(C)(C)C)n(O)c(=O)c1 (centres undefined) (tested in a mixture with another compound),max response,KB-3-1,29.3%
CC(=O)OCC(=O)[C@@]1(O)CC[C@H]2[C@@H]3C[C@H](C)C4=CC(=O)C=C[C@]4(C)[C@H]3[C@@H](O)C[C@@]21C,max response,KB-3-1,15.9%
O=CCCCC=O,max response,KB-3-1,-2.08%
CCOc1ccc2c(c1)C(C)=CC(C)(C)N2,max response,KB-3-1,-2.71%
CCC(=O)O[C@]1(C(=O)CCl)[C@@H](C)C[C@H]2[C@@H]3C[C@H](F)C4=CC(=O)C=C[C@]4(C)[C@@]3(F)[C@@H](O)C[C@@]21C,max response,HaCat [1],-1.16%
same,max response,KB-3-1,-4.75% and -10.3%
same,max response,NIH3T3,1.57%
COC1=CC(=O)C[C@@H](C)[C@]12Oc1cc(OC)cc(OC)c1C2=O,outcome,HEK293,inactive
same,max response,HaCat [1],-2.69%
same,outcome,NIH3T3,inactive
same,Potency,HEK293T,inactive
CC(C)CC(=O)OC[C@H]1O[C@@](COC(=O)CC(C)C)(O[C@H]2O[C@H](CO)[C@@H](O)[C@H](O)[C@H]2OC(=O)CC(C)C)[C@@H](OC(=O)CC(C)C)[C@@H]1O,outcome,HEK293,inactive
same,max response,HaCat [1],-5.25%
same,max response,NIH3T3,0.671%
same,Potency,HEK293T,inactive
OCCO[C@@H]1[C@@H](O)[C@H](O)[C@@H](CO)O[C@@H]1O,max response,KB-3-1,22%
CC1(C)CC2C(C1)C1(C)CCC13OC3(CO)C2O (centres undefined),outcome,HEK293,inactive
same,max response,HaCat [1],-6.47%
same,max response,NIH3T3,5%
same,Potency,HEK293T,inactive
Cc1c(CN(C)C(=O)/C=C/c2cnc3c(c2)CCC(=O)N3)oc2ccccc12,outcome,HEK293,inactive
same,max response,HaCat [1],1.29%
same,max response,NIH3T3,-2.06%
same,Potency,HEK293T,inactive
CCOC(=O)O[C@]1(C(=O)COC(=O)CC)CC[C@H]2[C@@H]3CCC4=CC(=O)C=C[C@]4(C)[C@H]3[C@@H](O)C[C@@]21C,max response,KB-3-1,0.126%
